{"source": "PubChem BioAssay AID1508602", "about": "(The Scripps Research Institute Molecular Screening Center, 2020)", "note": "Out of some 650,000 compounds screened, about 6,800 (1%) were called active. The sample holds actives, similar compounds and a random draw of the others, so the mix is not that of the screen. No stated cut-off is given here; in the data, active means activation above about 4.9%; inactive means the rest."}
{"target": "G-protein coupled receptor 151 (Homo sapiens) (UniProt Q8TDV0)", "sequence (Q8TDV0 whole entry, looked up)": "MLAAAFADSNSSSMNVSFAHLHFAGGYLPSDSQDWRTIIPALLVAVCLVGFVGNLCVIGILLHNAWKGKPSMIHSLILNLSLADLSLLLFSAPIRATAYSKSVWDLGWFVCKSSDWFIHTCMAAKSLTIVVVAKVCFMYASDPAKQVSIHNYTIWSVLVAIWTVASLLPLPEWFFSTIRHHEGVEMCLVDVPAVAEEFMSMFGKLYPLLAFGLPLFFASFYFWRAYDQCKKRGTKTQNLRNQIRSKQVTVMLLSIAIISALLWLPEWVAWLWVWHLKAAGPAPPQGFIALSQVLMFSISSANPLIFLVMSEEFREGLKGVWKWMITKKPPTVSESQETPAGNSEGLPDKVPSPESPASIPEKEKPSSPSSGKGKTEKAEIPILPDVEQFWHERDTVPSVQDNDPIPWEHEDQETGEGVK", "test": "activators of human GPR151, primary screen, cell-based, PathHunter beta-arrestin, luminescence (AID 1508602);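 further: 0% = median of compound wells and 100% = cells with positive control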", "details": "PathHunter beta-arrestin GPR151 cells, at 11.2 µM, hits give high values"}
{"smiles": "NC(=O)c1c(NC(=O)c2ccc(Oc3ccccc3)cc2)sc2c1CCCCC2", "activation": "-0.921% (inactive)"}
{"smiles": "COC(=O)C1=CN(CC2CCCO2)C=C(C(=O)OC)C1c1ccc(OC)c(O)c1", "note": "(configuration not stated)", "activation": "1.3% (inactive)"}
{"smiles": "CCOc1ccc(NC(=O)Nc2ccc(N(C)C(C)=O)cc2)cc1", "activation": "6.4% (active)"}
{"smiles": "CC(C)n1nccc1-c1nnc(NC(=O)Cc2ccc(F)cc2)o1", "activation": "3.52% (inactive)"}
{"smiles": "N#Cc1cccc(S(=O)(=O)Nc2cccc(Br)c2)c1", "activation": "0.99% (inactive)"}
{"smiles": "CCn1c(COc2ccccc2OC)nnc1SCC(=O)NC", "activation": "1.05% (inactive)"}
{"smiles": "c1ccc(CN2CCC(Nc3nnnn3-c3ccccc3)CC2)cc1", "activation": "0.295% (inactive)"}
{"smiles": "C=CCn1c2ccccc2c2nnc(SC(CC)C(=O)Nc3nc(C)c(C(=O)OCC)s3)nc21", "note": "(configuration not stated)", "activation": "-0.843% (inactive)"}
{"smiles": "Cc1sc(NC(=O)Cc2ccc([N+](=O)[O-])cc2)c(C#N)c1-c1ccccc1", "activation": "-0.519% (inactive)"}
{"smiles": "CCCOc1ccc(C2CC(=O)NC3=C2C(=O)CC(C)(C)C3)cc1", "note": "(configuration not stated)", "activation": "0.129% (inactive)"}
{"smiles": "Cc1sc2ncnc(SC3CCCCN(C(=O)c4ccc(F)cc4)C3=O)c2c1C", "note": "(configuration not stated)", "activation": "2.61% (inactive)"}
{"smiles": "O=C(CSc1ccc(F)cc1)Nc1nccs1", "activation": "-0.169% (inactive)"}
{"smiles": "COc1ccc(C2C(C#N)=C(N)Oc3c2c(C)nn3-c2ccccc2)cc1", "note": "(configuration not stated)", "activation": "8.46% (active)"}
{"smiles": "CC(C)(C)S(=O)(=O)Nc1nccnc1-c1ccc2c(c1)OCO2", "activation": "-0.466% (inactive)"}
{"smiles": "CC(C)(C)c1ccc(C2/C(=C(/O)c3ccccc3)C(=O)C(=O)N2c2ccc(OCC(=O)O)cc2)cc1", "note": "(configuration not stated)", "activation": "-0.849% (inactive)"}
{"smiles": "CCOc1cc(CNCc2c(C(=O)O)n(CC)c3cc(OC)ccc23)ccc1OC", "activation": "-1.01% (inactive)"}
{"smiles": "COc1ccc(OC)c(S(=O)(=O)Oc2ccc(Cl)c3cccnc23)c1", "activation": "12.1% (active)"}
{"smiles": "COc1ccc(NC(=O)C2CC(=O)N(C3CCCCC3)C2)cc1", "note": "(configuration not stated)", "activation": "0.591% (inactive)"}
{"smiles": "Cc1nc2nc(SCc3c(F)cccc3Cl)nn2c(C)c1Cc1c(F)cccc1Cl", "activation": "0.427% (inactive)"}
{"smiles": "CC(C)c1ccc(N2C(=O)C3C(C2=O)C2(c4ccccc4)C(=O)C3(c3ccccc3)C(c3ccccc3)=C2c2ccccc2)cc1", "note": "(configuration not stated)", "activation": "2.7% (inactive)"}
{"smiles": "O=C(NCc1nnc(SCC(=O)N2N=C(c3cccs3)CC2c2ccc(F)cc2)n1Cc1ccccc1)c1cccc(F)c1", "note": "(configuration not stated)", "activation": "5.02% (active)"}
{"smiles": "Cc1c(C)c2ccc(O)c(I)c2oc1=O", "activation": "0.449% (inactive)"}
{"smiles": "CC(C)(C)c1ccc(C(=S)NCCCn2ccnc2)cc1", "activation": "1.31% (inactive)"}
{"smiles": "COc1ccc(OC)c(CNC(=O)c2cc3c(C)nc4ccccc4c3o2)c1", "activation": "0.296% (inactive)"}
{"smiles": "CN(CC(=O)Nc1c(F)cccc1F)S(=O)(=O)c1ccc(Cl)cc1", "activation": "0.4% (inactive)"}
{"smiles": "CCOC(=O)C1=C(C)N(c2ccc(C)cc2)C(=O)/C1=C\\c1ccc(OC)cc1", "activation": "-0.542% (inactive)"}
{"smiles": "Cc1nc(SCC(=O)Nc2cccc3ccccc23)n[nH]1", "activation": "-0.295% (inactive)"}
{"smiles": "Cn1c2ccccc2c2nnc(SCC(=O)Nc3ccc(Cl)cn3)nc21", "activation": "-1.79% (inactive)"}
{"smiles": "CCN(CC)C(=O)C1CCCN(c2cccc(C(=O)NCCc3ccc(OC)cc3)n2)C1", "note": "(configuration not stated)", "activation": "5.87% (active)"}
{"smiles": "CCOc1ccc(CCNC(=O)Cn2c(-c3cncs3)nc3ccccc32)cc1OCC", "activation": "-0.67% (inactive)"}
{"smiles": "COc1cc2ccccc2cc1C(=O)Nc1ccc2c3c(cccc13)CC2", "activation": "1.02% (inactive)"}
{"smiles": "CCc1ccc(-c2oc(C)c(C)[n+]2[O-])cc1", "activation": "-2.56% (inactive)"}
{"smiles": "COc1ccc(CNC(=O)NCc2ccsc2)cc1", "activation": "-0.956% (inactive)"}
{"smiles": "Cc1cccc(CNc2nc3nc(C)cc(C)n3n2)c1", "activation": "-0.819% (inactive)"}
{"smiles": "O=C(CSc1nnc(Cc2ccccc2)o1)c1ccc([N+](=O)[O-])cc1", "activation": "-0.861% (inactive)"}
{"smiles": "CCOC(=O)c1ccc(NC(=O)c2ncn(-c3ccccc3)n2)cc1", "activation": "5.91% (active)"}
{"smiles": "CCOc1ccc(-c2ccc(SCC(=O)Nc3cc(C)on3)nn2)cc1", "activation": "1.58% (inactive)"}
{"smiles": "CC(C)(C)OC(=O)N1CCC[C@H](Cn2cc(C(=O)O)nn2)C1", "activation": "6.74% (active)"}
{"smiles": "Cc1ccc(N2C(=O)C3ON(c4ccc(Cl)cc4)C(c4ccco4)C3C2=O)cc1", "note": "(configuration not stated)", "activation": "-1.12% (inactive)"}
{"smiles": "CC1CCCCN1C(=O)c1cc2c(=O)n(C)c3ccccc3c2s1", "note": "(configuration not stated)", "activation": "5.42% (active)"}
{"smiles": "O=c1c(Cl)c(-c2ccccc2)oc2ccccc12", "activation": "-1.04% (inactive)"}
{"smiles": "CC(=O)c1cccc(-c2nc(NCCOc3ccccc3)c3ncn(-c4ccccc4)c3n2)c1", "activation": "0.401% (inactive)"}
{"smiles": "O=C(O)CC(NC(=O)c1ccccc1)c1ccc(F)cc1", "note": "(configuration not stated)", "activation": "-0.457% (inactive)"}
{"smiles": "CC1(c2ccc3ccccc3c2)NC(=O)N(CC(N)=O)C1=O", "note": "(configuration not stated)", "activation": "-0.0365% (inactive)"}
{"smiles": "O=C1c2ccccc2C(=O)N1CNc1ccc(Cc2ccncc2)cc1", "activation": "-0.716% (inactive)"}
{"smiles": "COc1ccc(C(=O)Cc2cc3ccccc3oc2=O)c(OC)c1", "activation": "8.65% (active)"}
{"smiles": "Cc1ccc(OCCN2CCNCC2)c(Cl)c1", "activation": "0.0124% (inactive)"}
